Bioassay records (PubChem BioAssay)
LGR2 antag: blocks bursicon-induced cAMP signaling via Drosophila LGR2; HEK293 LGR2, CRE-luciferase, bursicon-stimulated, 4 h; inhibition, % at 9.99 µM; hit rate 0.35% among 380,000; AID 720647;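 active = drop in luminescence signal, shown as inhibition above about 50% in the replicate tests, limit read from the data, passing the limit was not always enough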;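 note: agonist challenge used bursicon conditioned medium at about half maximal strength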
PAX8 reporter: inhibitors of PAX8 transcriptional activity in RMG-I cells. RMG-I TPO-luciferase reporter, SteadyGlo, 24 h. hit rate 1.2% among 360,000. inhibition, % at 12.6 µM;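 active = mean replicate inhibition at least 60% with every replicate also reaching 60%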;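 note: luciferase light reporting Pax8 driven TPO promoter activity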
EWS-Fli block: EWS/Fli transcriptional activity inhibition; A673 NR0B1-luciferase reporter, viability-normalised; inhibition, % at 12.6 µM; hit rate 0.67% among 350,000;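 active = mean inhibition of at least 50% after viability correction, with every replicate also passing that limit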;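 note: firefly luciferase signal divided by Alamar Blue viability fluorescence both relative to DMSO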
EBV LMP1 NFkB: reduces LMP1-driven NF-kappaB luciferase signal; LMP1-induced NF-kappaB luciferase reporter cells, luminescence; inhibition, % at 12.5 µM; hit rate 0.69% among 350,000; AID 504558; in the data active = inhibition above about 41%
TROY signal inh: TROY signaling inhibition. Q293 LMP1-TROYcd NF-kB luciferase reporter, 4 h. hit rate 0.98% among 360,000. inhibition, % at 10 µM. AID 1347056;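 active = compounds whose plate-normalised and pattern-corrected inhibition of the luciferase reporter signal at the single screening dose is 50% or more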
TWEAK Fn14 block: TWEAK-Fn14 signaling inhibition; inhibition, % at 10 µM; hit rate 2% among 360,000; AID 1159606; TWEAK-stimulated Fn14 reporter cells, luciferase luminescence, 8 h; in the data active = inhibition above about 50%
Large screens that a line does not name were inactive. Hits are enriched below; roughly 3.1% of the tested compounds scored in any of these assays.

CN(C(=O)COC(=O)c1ccc(C(C)(C)C)cc1)C1CCS(=O)(=O)C1 (stereo not drawn)	none
C[C@H](NC(=O)c1ccco1)C(=O)Nc1cccc([N+](=O)[O-])c1	PAX8 reporter 100
Cc1noc(C)c1NC(=O)Nc1ccc2c(c1)C(=O)N([C@@H](C)CO)C[C@H](C)[C@H](CN(C)Cc1ccccc1)O2	none (no result: EBV LMP1 NFkB, TROY signal inh, TWEAK Fn14 block)
COCCNC(=O)C[C@H]1C[C@@H]2c3cc(NS(=O)(=O)c4ccc(F)cc4)ccc3O[C@@H]2[C@H](CO)O1	none (no result: EBV LMP1 NFkB, TROY signal inh, TWEAK Fn14 block)
COc1cc(OC)c2c(-c3cccc(-c4ccc(C#N)cc4)c3)cc(=O)oc2c1	EWS-Fli block 56.1
CCCc1nc2ccccc2c(C(=O)OCC(=O)Nc2cccc(S(=O)(=O)N3CCOCC3)c2)c1CC	TWEAK Fn14 block 61 (no result: LGR2 antag, PAX8 reporter, EWS-Fli block)
O=C(CSc1nnc(-c2c[nH]c3ccccc23)o1)N1c2ccccc2CCc2ccccc21	TWEAK Fn14 block 63 (no result: PAX8 reporter)
O=C(c1ccccc1)c1cc([N+](=O)[O-])ccc1N1CCOCC1	none (no result: EWS-Fli block)
C[C@H](CO)N1C[C@H](C)[C@H](CN(C)S(=O)(=O)c2cn(C)cn2)Oc2ccc(NC(=O)Cc3cn(C)c4ccccc34)cc2C1=O	none (no result: PAX8 reporter, EBV LMP1 NFkB, TROY signal inh, TWEAK Fn14 block)
O=C1c2cccc(NCCCNCCO)c2C(=O)c2cccc(NCCCNCCO)c21	LGR2 antag 12
CC(=O)c1c(C)oc2ccc(N(C(C)=O)S(=O)(=O)c3ccc(Cl)c([N+](=O)[O-])c3)cc12	TROY signal inh 88 (no result: LGR2 antag, PAX8 reporter, EWS-Fli block)
C[C@H](CO)N1C[C@H](C)[C@H](CN(C)Cc2cccnc2)Oc2ncc(/C=C/c3ccccc3)cc2C1=O	none (no result: PAX8 reporter, EBV LMP1 NFkB, TROY signal inh, TWEAK Fn14 block)
Cc1noc(C)c1NC(=O)N(C)C[C@H]1Oc2c(NC(=O)NC3CCCCC3)cccc2C(=O)N([C@H](C)CO)C[C@@H]1C	none (no result: LGR2 antag, PAX8 reporter, EBV LMP1 NFkB, TROY signal inh, TWEAK Fn14 block)
CCOC(=O)C1CCN(S(=O)(=O)c2c(Cl)ccc3nonc23)CC1	TROY signal inh 68, TWEAK Fn14 block 75 (no result: EWS-Fli block)
COc1cc(OC)c(/C=C2\SC(=O)N(CC(=O)Nc3ccccc3F)C2=O)c(OC)c1	EBV LMP1 NFkB 44
COc1ccc(OCC(=O)c2c[nH]c3ccccc23)cc1	none
O=C(NCCN1CCCCC1)[C@H]1N[C@H]2c3ccc(-c4ccncc4)c(=O)n3C[C@H]2[C@@H]1CO	none (no result: EBV LMP1 NFkB, TROY signal inh, TWEAK Fn14 block)
O=C(Nc1cccc2[nH]ncc12)c1ccc(F)cc1	TWEAK Fn14 block 59 (no result: LGR2 antag, EWS-Fli block)
Nc1cccc2c1C(=O)N(C(=O)/C=C/c1cccc(Br)c1)C2=O	TWEAK Fn14 block 53
N#C[C@@H]1[C@@H](c2ccc(-c3ccc(F)cc3)cc2)[C@@H](CO)N1S(=O)(=O)Cc1ccccc1	PAX8 reporter 69 (no result: EBV LMP1 NFkB, TROY signal inh, TWEAK Fn14 block)
C[C@@H]1CN([C@H](C)CO)C(=O)c2cc(NS(=O)(=O)c3ccc(Cl)cc3)ccc2O[C@@H](C)CCCCO[C@H]1CN(C)S(=O)(=O)c1ccc(F)cc1	PAX8 reporter 87 (no result: EBV LMP1 NFkB, TROY signal inh, TWEAK Fn14 block)
CO[C@H]1CC[C@@H]2CCN(C)C(=O)C[C@@H](c3ccccc3)CN(C)C(=O)c3cc(C#N)ccc3OC[C@H]1O2	none (no result: EBV LMP1 NFkB, TROY signal inh, TWEAK Fn14 block)
CC(C)NC(=O)N(C)C[C@H]1Oc2ccc(NC(=O)C3CCCCC3)cc2CC(=O)N([C@H](C)CO)C[C@H]1C	none (no result: EBV LMP1 NFkB, TROY signal inh, TWEAK Fn14 block)
COC(=O)C[C@@H]1CC[C@@H]2[C@@H](COc3ccc(NC(=O)C4CC4)cc3C(=O)N2C)O1	none (no result: EBV LMP1 NFkB, TROY signal inh, TWEAK Fn14 block)
Nc1nc(CSC(=S)N2CCN(c3ccccc3)CC2)nc(Nc2ccc(F)cc2)n1	TWEAK Fn14 block 50.0 (no result: EWS-Fli block)
O=[N+]([O-])c1cc(S(=O)(=O)N2CCCC2)ccc1N/N=C1/CCCc2ccccc21	TWEAK Fn14 block 63.5
C[C@@H]1CCCCO[C@H](CN(C)S(=O)(=O)c2ccc(Cl)cc2)[C@@H](C)CN([C@@H](C)CO)C(=O)c2cc(NS(=O)(=O)c3ccc(F)cc3)ccc2O1	PAX8 reporter 75 (no result: EBV LMP1 NFkB, TROY signal inh, TWEAK Fn14 block)
COc1cc(/C=C2\SC(=O)N(CC(=O)Nc3ccccc3F)C2=O)cc(Cl)c1O	TROY signal inh 54
C[C@@H]1CCCCO[C@H](CN(C)S(=O)(=O)c2cccs2)[C@H](C)CN([C@H](C)CO)C(=O)c2cc(NC(=O)Nc3ccc(F)cc3)ccc2O1	none (no result: EBV LMP1 NFkB, TROY signal inh, TWEAK Fn14 block)
CCCNC(=O)C[C@H]1CC[C@H]2[C@@H](COC[C@H](O)CN2C(=O)Nc2ccccc2OC)O1	none (no result: EBV LMP1 NFkB, TROY signal inh, TWEAK Fn14 block)
COc1cccc(-c2ccc([C@H]3[C@@H](CO)N(C(=O)Cc4ccccc4)[C@H]3C#N)cc2)c1	PAX8 reporter 91 (no result: EBV LMP1 NFkB, TROY signal inh, TWEAK Fn14 block)
C[C@H]1CN([C@@H](C)CO)C(=O)c2cccc(NC(=O)C3CCCCC3)c2O[C@H]1CN(C)C	none (no result: EBV LMP1 NFkB, TROY signal inh, TWEAK Fn14 block)
